Our source for the outcome and AC50 values is PubChem BioAssay (EPA / NIEHS).

Values joined by “and” are separate entries in the source; they are usually repeats but may differ in a detail not shown here. Equal values may be shown once. Where a structure was tested more than once in an assay, its records may differ in their call. Active and inactive are the calls of the source. Rule for the calls: active = hit-call score of the fitted dose curve at least 0.9, where 1 is the maximum; inactive = score below 0.9.

Test [1] concerns the target Bile acid receptor (Homo sapiens) (UniProt Q96RI1). The experiment in a line: ATG_IR1_CIS: Attagene CIS-FACTORIAL HepG2 Assay for human Nuclear Receptor Subfamily 1 Group H Member 4 (NR1H4), IR1 submotif (AID 2282946). The conditions noted are these: IR1 reporter transcription, actives raise or lower the signal. An outline of the steps: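 HepG2 cells transiently transfected with multiplexed cis-element reporter units read endogenous transcription factor activity. After 24 h compound exposure, reporter mRNA was quantified by RT-PCR, fluorescent labelling, HpaI digestion and capillary electrophoresis; bidirectional fitting versus DMSO baseline.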

A short description of test [2]: ATG_ISRE_CIS: Attagene CIS-FACTORIAL HepG2 Assay for human Interferon Regulatory Factor 1 (IRF1) binding to an Interferon-Stimulated Response Element (ISRE) (AID 2282948). The conditions noted are these: HepG2 ISRE cis-reporter (Attagene), mRNA transcription readout; actives raise or lower the signal. An outline of the steps:
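Multiplexed mRNA reporter readout in human liver HepG2 cells: cis-element-driven reporters transfected, compound added for 24 h, transcripts amplified, fluorescently labelled and sized by capillary electrophoresis; curve fitting bidirectional against DMSO.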

The nature of test [3]: ATG_M_32_CIS: Attagene CIS-FACTORIAL HepG2 Assay for M32 Transcription Factor (Internal Marker) (AID 2282949).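 Note: background control marker of the multiplexed CIS panel rather than a real target.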 The note with it: HepG2 Attagene cis-factorial M32 reporter, mRNA; actives raise or lower the signal. An outline of the steps: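 Transient MRTU transfection of HepG2; 24 h compound treatment; TriZol RNA, oligo(dT) RT, reporter PCR, 6-FAM primer extension, HpaI cut, CE. Gain/loss of signal vs DMSO.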

Test [4] can be described thus: ATG_M_06_CIS: Attagene CIS-FACTORIAL HepG2 Assay for M06 Transcription Factor (Internal Marker) (AID 2282950). The conditions noted are these: HepG2 Attagene CIS-FACTORIAL M06 internal marker reporter; actives raise or lower the signal. A digest of the protocol: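 Terse: HepG2, transient MRTU transfection (FuGene 6), 24 h dosing; total RNA, oligo(dT) RT, PCR, FAM label, HpaI cut, capillary electrophoresis; bidirectional fit vs DMSO baseline; background-control endpoint.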

Test [5] concerns the target Hypoxia-inducible factor 1-alpha (Homo sapiens) (UniProt Q16665). Description: ATG_HIF1a_CIS: Attagene CIS-FACTORIAL HepG2 Assay for human Hypoxia Inducible Factor 1 (HIF1A) (AID 2282951). The conditions noted are these: HepG2 Attagene cis-factorial HIF1a reporter transcription; actives raise or lower the signal. An outline of the steps:
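Dosed 24 h, transfected HepG2 cells yielded total RNA whose reporter transcripts were RT-PCR-amplified and sized by capillary electrophoresis using fluorescent labelling; DMSO defined baseline, with gain and loss of signal both fitted.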

For test [6], the target named is Hepatocyte nuclear factor 6 (Homo sapiens) (UniProt Q9UBC0). The experiment in a line: ATG_HNF6_CIS: Attagene CIS-FACTORIAL HepG2 Assay for human Hepatocyte Nuclear Factor 6 (HNF6) (AID 2282952). The note with it: HepG2 Attagene cis-factorial HNF6 reporter transcription; actives raise or lower the signal. An outline of the steps:
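Endogenous factor activity read in transiently transfected HepG2 via promoter-regulated reporter transcripts. RNA harvested 24 h post-dosing, reverse-transcribed, PCR-amplified, FAM-labelled, HpaI-digested and resolved by capillary electrophoresis; fitted in both directions against DMSO.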

Test [7] has as its target Heat shock factor protein 1 (Homo sapiens) (UniProt Q00613). The experiment in a line: ATG_HSE_CIS: Attagene CIS-FACTORIAL HepG2 Assay for human Heat Shock Transcription Factor 1 (HSE) (AID 2282953). The note with it: HepG2 HSE cis-reporter, Attagene RNA transcription; actives raise or lower the signal. An outline of the steps: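 Read-out: fluorescence of reporter-specific RT-PCR fragments separated by capillary electrophoresis. HepG2 carrying transfected cis-element reporter units; 24 h dosing; activity fitted in both directions relative to DMSO baseline.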

The nature of test [8]: ATG_MRE_CIS: Attagene CIS-FACTORIAL HepG2 Assay for human Metal Responsive Element (MRE) (AID 2282954). The conditions noted are these: HepG2 MRE cis-reporter transcription, Attagene multiplex; actives raise or lower the signal. A digest of the protocol: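 Multiplexed cis-reporter assay in human HepG2 liver cells, 24 h incubation with test chemical. Reporter transcripts measured by RT-PCR and capillary electrophoresis; values from bidirectional curve fitting versus DMSO.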

The nature of test [9]: ATG_PBREM_CIS: Attagene CIS-FACTORIAL HepG2 Assay for human Phenobarbital-responsive Enhancer Module (PBREM) (AID 2282955). The note with it: HepG2 PBREM cis-reporter, Attagene multiplexed transcription; actives raise or lower the signal. A digest of the protocol: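 Transfected liver-derived HepG2 cells exposed 24 h; PBREM reporter transcript quantified via RT-PCR and capillary electrophoresis, with activity in either direction referenced to DMSO.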

The nature of test [10]: ATG_PXRE_CIS: Attagene CIS-FACTORIAL HepG2 Assay for human Pregnane X Receptor Element (PXRE) (AID 2282957). The conditions noted are these: HepG2 Attagene CIS-FACTORIAL PXRE reporter, mRNA; actives raise or lower the signal. An outline of the steps:
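Reporter transcripts under endogenous PXR-responsive cis-regulation quantified from total RNA of transfected HepG2 cells 24 h post-dosing, via RT-PCR with fluorescent primer extension and capillary electrophoresis. Gain or loss of signal fitted against DMSO baseline.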

Test [11] in a line: ATG_PPRE_CIS: Attagene CIS-FACTORIAL HepG2 Assay for human Peroxisome Proliferator-activated Response Element (PPRE) (AID 2282958). The note with it: HepG2 PPRE cis-element reporter, Attagene transcription factor profiling; actives raise or lower the signal. An outline of the steps:
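Measured endpoint: PPRE-controlled reporter mRNA, detected by RT-PCR and capillary electrophoresis fluorescence, from transiently transfected HepG2 cells 24 h after dosing. Curves fitted in both directions using DMSO baseline.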

Test [12] is described as follows: ATG_RORE_CIS: Attagene CIS-FACTORIAL HepG2 Assay for human RAR-related Orphan Receptor Element (RORE) (AID 2282959). The note with it: HepG2 Attagene cis-factorial RORE reporter, mRNA; actives raise or lower the signal. An outline of the steps: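 Transiently transfected HepG2 reporter cells were treated 24 h. Reporter transcripts were detected by RT-PCR and capillary electrophoresis, with bidirectional fitting against DMSO.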

Test [13] is described as follows: ATG_Sox_CIS: Attagene CIS-FACTORIAL HepG2 Assay for human SRY-box transcription factor (SOX) (AID 2282960). The conditions noted are these: HepG2 Attagene cis-factorial SOX reporter, mRNA; actives raise or lower the signal. A digest of the protocol:
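Gain- or loss-of-signal endpoint, fitted bidirectionally with DMSO as negative control. Based on reporter mRNA from transfected HepG2 cells harvested 24 h post-treatment and quantified via RT-PCR and capillary electrophoresis.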

Test [14] concerns the target Transcription factor Sp1 (Homo sapiens) (UniProt P08047). Description: ATG_Sp1_CIS: Attagene CIS-FACTORIAL HepG2 Assay for human Specificity Protein 1 (Sp1) (AID 2282961). The note with it: HepG2 Sp1 cis-reporter transcription, actives raise or lower the signal. An outline of the steps:
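Endpoint reflects endogenous Sp1 transcriptional activity, not an exogenous fusion protein: HepG2 cells with transfected cis-regulated reporters, 24 h dosing, RT-PCR/capillary electrophoresis mRNA read-out, DMSO-normalised bidirectional fit.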

Test [15] is described as follows: ATG_SREBP_CIS: Attagene CIS-FACTORIAL HepG2 Assay for human Sterol Regulatory Element Binding (SREBP) (AID 2282962). The note with it: HepG2 Attagene cis-factorial SREBP reporter, mRNA; actives raise or lower the signal. A digest of the protocol: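 Endogenous factor activity is measured in HepG2 through multiplexed reporter units under cis-element control. Following a 24 h incubation, reporter transcripts are reverse-transcribed, PCR-amplified and sized by capillary electrophoresis; activity is fitted in both directions relative to DMSO.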

The target of test [16] is Signal transducer and activator of transcription 3 (Homo sapiens) (UniProt P40763). Description: ATG_STAT3_CIS: Attagene CIS-FACTORIAL HepG2 Assay for human Signal Transducer and Activator of Transcription 3 (STAT3) (AID 2282963). The conditions noted are these: HepG2, Attagene cis-factorial STAT3 reporter transcription; actives raise or lower the signal. An outline of the steps:
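Cis-factorial format: endogenous transcription factors in HepG2 drive transfected reporter units. After 24 h treatment, reporter RNA was reverse-transcribed, amplified, FAM-labelled and HpaI-digested before CE analysis; activity scored in both directions against DMSO.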

A short description of test [17]: ATG_TA_CIS: Attagene CIS-FACTORIAL HepG2 Assay for human TA Basal Promoter (AID 2282964). The conditions noted are these: HepG2 Attagene CIS-factorial TA basal promoter reporter; actives raise or lower the signal. A digest of the protocol:
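Transfected HepG2, 24 h compound exposure; RNA → RT-PCR → FAM primer extension → HpaI cut → CE fluorescence. Gain/loss-of-signal fitted against DMSO negative control. Background-control readout.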

Test [18] can be described thus: ATG_TCF_b_cat_CIS: Attagene CIS-FACTORIAL HepG2 Assay for human T-Cell-Factor with beta-catenin (TCF/b-cat) (AID 2282965). The note with it: HepG2 TCF/beta-catenin cis-reporter transcription, actives raise or lower the signal. A digest of the protocol:
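Endogenous transcription factor activity is captured through cis-promoter reporter constructs transiently introduced into human HepG2 liver cells. Induced reporter mRNA is measured after 24 h and fitted bidirectionally relative to DMSO.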

Test [19] in a line: ATG_GRE_CIS: Attagene CIS-FACTORIAL HepG2 Assay for human Glucocorticoid Response Elements (GRE) (AID 2282947). The note with it: HepG2 GRE cis-reporter, Attagene multiplex mRNA; actives raise or lower the signal. An outline of the steps:
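Multiplexed cis-reporter mRNA induction, HepG2, 24 h post-dose. RT-PCR, FAM-labelled, HpaI-digested amplicons by CE. Bidirectional fit vs DMSO.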

Test [20] addresses Paired box protein Pax-6 (Homo sapiens) (UniProt P26367). The experiment in a line: ATG_Pax6_CIS: Attagene CIS-FACTORIAL HepG2 Assay for human Paired Box 6 (PAX6) (AID 2282956). The conditions noted are these: HepG2 CIS-FACTORIAL PAX6 reporter transcription, RNA readout; actives raise or lower the signal. An outline of the steps: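 Fluorescent RT-PCR products separated by capillary electrophoresis report PAX6-linked promoter mRNA in HepG2 cells 24 h post-dose. Curves fitted bidirectionally, DMSO as negative control.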

Heat shock factor protein 1 (Homo sapiens), sequence (Q00613 whole entry, looked up, the tested form may be a part): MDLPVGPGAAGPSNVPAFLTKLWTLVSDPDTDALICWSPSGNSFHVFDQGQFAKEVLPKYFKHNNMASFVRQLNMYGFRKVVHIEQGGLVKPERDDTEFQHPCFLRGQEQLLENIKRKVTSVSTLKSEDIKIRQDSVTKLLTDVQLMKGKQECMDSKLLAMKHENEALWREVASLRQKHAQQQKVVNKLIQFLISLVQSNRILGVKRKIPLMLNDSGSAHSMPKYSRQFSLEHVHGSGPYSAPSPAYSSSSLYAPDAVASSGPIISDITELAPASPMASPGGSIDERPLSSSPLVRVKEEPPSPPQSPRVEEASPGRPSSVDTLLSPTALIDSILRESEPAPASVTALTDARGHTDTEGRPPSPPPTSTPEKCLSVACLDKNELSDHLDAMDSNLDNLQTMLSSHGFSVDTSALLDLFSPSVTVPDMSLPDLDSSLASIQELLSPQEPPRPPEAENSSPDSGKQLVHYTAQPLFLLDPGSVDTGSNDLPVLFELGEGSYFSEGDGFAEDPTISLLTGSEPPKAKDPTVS
Bile acid receptor (Homo sapiens), sequence (Q96RI1 whole entry, looked up): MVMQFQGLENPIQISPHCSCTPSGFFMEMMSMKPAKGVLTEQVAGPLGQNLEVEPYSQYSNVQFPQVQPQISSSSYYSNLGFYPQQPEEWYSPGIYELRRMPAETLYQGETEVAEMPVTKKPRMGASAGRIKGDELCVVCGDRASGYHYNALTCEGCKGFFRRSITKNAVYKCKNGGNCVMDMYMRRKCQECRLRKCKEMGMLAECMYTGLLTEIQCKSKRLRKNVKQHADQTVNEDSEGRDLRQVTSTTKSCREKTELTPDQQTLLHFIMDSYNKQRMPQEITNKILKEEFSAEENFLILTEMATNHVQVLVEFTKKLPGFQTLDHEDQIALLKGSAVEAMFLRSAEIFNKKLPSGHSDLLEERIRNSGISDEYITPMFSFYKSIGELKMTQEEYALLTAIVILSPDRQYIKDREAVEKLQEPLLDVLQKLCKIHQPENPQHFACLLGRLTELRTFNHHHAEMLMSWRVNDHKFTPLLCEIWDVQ
Hepatocyte nuclear factor 6 (Homo sapiens), sequence (Q9UBC0 whole entry, looked up): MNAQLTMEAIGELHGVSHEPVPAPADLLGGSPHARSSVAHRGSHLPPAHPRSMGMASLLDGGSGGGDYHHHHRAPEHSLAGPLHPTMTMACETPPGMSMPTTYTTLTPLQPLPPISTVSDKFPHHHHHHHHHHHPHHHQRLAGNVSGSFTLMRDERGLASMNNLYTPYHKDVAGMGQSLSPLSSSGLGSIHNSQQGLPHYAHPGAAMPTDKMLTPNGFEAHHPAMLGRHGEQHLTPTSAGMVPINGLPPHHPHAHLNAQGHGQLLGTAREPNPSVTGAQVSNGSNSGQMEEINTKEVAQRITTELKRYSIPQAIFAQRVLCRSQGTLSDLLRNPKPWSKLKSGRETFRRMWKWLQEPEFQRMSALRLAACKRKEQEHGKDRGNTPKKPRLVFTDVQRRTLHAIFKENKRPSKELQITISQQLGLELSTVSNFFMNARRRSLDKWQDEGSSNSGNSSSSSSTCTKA
Transcription factor Sp1 (Homo sapiens), sequence (P08047 whole entry, looked up, the tested form may be a part): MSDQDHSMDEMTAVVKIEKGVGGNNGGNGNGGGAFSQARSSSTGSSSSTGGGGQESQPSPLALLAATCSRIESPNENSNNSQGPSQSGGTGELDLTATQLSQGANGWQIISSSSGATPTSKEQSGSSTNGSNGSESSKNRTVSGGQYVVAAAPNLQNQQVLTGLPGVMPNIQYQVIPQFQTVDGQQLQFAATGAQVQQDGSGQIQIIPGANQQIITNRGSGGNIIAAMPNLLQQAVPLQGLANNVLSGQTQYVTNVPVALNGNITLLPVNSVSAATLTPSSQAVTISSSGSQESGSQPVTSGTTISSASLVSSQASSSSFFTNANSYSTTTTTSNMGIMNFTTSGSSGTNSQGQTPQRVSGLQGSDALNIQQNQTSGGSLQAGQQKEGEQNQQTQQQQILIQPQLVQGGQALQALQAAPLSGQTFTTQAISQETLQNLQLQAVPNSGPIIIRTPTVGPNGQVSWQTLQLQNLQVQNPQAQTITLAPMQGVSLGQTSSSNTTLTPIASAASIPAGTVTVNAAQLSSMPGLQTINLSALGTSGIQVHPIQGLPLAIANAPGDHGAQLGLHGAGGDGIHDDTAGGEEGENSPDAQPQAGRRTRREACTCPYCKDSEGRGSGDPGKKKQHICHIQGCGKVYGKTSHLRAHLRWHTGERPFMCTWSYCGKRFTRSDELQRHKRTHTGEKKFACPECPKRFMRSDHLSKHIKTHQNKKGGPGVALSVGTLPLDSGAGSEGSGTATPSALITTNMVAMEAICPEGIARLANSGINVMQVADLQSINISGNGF
Signal transducer and activator of transcription 3 (Homo sapiens), sequence (P40763 whole entry, looked up): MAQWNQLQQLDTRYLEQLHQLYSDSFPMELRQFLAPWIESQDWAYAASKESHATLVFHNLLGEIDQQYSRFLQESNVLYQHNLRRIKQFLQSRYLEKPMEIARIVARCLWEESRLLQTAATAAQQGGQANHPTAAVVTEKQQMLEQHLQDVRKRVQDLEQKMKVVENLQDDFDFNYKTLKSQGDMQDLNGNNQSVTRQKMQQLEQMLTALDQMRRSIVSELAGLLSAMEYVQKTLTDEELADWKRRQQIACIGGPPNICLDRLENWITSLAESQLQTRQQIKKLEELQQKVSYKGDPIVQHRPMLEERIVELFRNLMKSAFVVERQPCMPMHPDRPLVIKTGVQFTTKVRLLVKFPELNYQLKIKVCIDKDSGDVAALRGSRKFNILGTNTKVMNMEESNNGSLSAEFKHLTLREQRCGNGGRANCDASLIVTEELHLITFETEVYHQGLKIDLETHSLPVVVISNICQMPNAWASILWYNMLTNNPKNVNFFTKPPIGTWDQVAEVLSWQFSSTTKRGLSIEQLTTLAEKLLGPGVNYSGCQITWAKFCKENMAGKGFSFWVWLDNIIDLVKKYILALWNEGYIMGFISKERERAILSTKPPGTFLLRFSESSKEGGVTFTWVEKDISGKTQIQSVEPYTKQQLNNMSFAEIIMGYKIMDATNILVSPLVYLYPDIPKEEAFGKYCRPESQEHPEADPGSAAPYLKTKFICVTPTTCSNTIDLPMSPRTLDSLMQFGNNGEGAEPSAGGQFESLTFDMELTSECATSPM
Hypoxia-inducible factor 1-alpha (Homo sapiens), sequence (Q16665 whole entry, looked up): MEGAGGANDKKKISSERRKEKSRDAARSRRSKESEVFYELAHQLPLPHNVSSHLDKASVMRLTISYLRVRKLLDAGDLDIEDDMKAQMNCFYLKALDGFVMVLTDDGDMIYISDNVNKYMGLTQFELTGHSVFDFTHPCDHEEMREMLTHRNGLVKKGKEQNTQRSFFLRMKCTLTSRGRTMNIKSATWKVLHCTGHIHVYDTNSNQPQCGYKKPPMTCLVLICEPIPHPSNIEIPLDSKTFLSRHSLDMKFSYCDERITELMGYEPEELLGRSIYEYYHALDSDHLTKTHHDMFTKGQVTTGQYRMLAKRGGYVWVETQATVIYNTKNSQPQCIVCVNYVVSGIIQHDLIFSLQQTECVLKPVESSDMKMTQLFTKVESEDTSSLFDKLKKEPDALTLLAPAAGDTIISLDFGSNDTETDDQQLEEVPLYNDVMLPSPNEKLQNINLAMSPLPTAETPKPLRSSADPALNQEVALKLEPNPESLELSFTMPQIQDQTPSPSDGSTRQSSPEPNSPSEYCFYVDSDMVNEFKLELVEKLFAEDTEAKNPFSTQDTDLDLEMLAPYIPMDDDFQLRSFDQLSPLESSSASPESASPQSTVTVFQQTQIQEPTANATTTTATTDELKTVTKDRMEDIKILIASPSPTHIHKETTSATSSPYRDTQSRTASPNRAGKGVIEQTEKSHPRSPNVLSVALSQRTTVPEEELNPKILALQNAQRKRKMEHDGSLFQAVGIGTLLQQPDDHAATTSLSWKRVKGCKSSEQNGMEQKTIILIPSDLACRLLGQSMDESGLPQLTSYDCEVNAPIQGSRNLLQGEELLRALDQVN
Paired box protein Pax-6 (Homo sapiens), sequence (P26367 whole entry, looked up): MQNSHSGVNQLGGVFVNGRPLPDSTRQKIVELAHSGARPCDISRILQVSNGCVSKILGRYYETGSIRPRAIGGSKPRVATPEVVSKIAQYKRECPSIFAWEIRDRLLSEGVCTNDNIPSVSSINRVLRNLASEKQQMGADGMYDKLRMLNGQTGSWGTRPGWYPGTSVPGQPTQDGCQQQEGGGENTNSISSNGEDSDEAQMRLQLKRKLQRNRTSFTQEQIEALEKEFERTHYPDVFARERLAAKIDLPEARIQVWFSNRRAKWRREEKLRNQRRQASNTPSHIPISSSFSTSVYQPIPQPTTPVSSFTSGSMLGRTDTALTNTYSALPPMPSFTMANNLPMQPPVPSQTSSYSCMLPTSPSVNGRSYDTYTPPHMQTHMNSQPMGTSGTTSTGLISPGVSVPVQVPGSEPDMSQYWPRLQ

Turning to `CCNS(=O)(=O)C(F)(F)C(F)(F)C(F)(F)C(F)(F)C(F)(F)C(F)(F)C(F)(F)C(F)(F)F`, the compound was called inactive in test [1], in test [2], in [3], in test [4], in test [5] and in test [6]. Further, the compound was called inactive in test [8], in [11], in [12], in [13], in [14] and in [15]. Besides, the result in test [16], in test [17] and in test [18] was inactive. For the same compound, the AC50 in [7] was 130 µM (active) and 218 µM (active) and 80.8 µM (active); in test [8], 114 µM (active) and 150 µM (active); in [9], 96.5 µM (active) and 61.9 µM (active) and 34.7 µM (active); in [10], 3.71 µM (active) and 6.95 µM (active) and 12.9 µM (active); in test [11], 146 µM (active) and 29.8 µM (active); in [13] it was 96.5 µM (active). The AC50 in test [15] was 148 µM (active); in test [18] it was 169 µM (active).

As for `CC(C)N(Cc1ccccc1)C(=O)C(C)(C)C`, the compound was classed as inactive in [1], in test [2], in test [3], in test [4], in test [5] and in [6]. Moreover, the compound was classed as inactive in test [7], in [8], in test [9], in test [11], in test [12] and in [13]. The compound was called inactive in test [14], in test [15], in [16], in test [17] and in [18]. Moreover, in [10], the AC50 was 1.24 µM (active).

`ClC1=C(Cl)[C@]2(Cl)[C@H]3[C@H]([C@@H]4C=C[C@H]3C4)[C@@]1(Cl)C2(Cl)Cl`: the call in test [19], in [2], in test [3], in [4], in test [5] and in [6] was inactive. In addition, the call in test [7], in [9], in [20], in test [11], in test [13] and in test [14] was inactive. For the same compound, the result in test [15], in test [16], in test [17] and in test [18] was inactive. Further, the results for the AC50 in [8], in test [10] and in test [12] were 33.4 µM (active), 2.06 µM (active) and 25.2 µM (active), respectively.
